FXN GAA850 act = FXN promoter activators, primary screen, cell-based, luciferase luminescence, HEK293 lucGAA850; AID 540364, 2011; activation, % at 6 µM; HEK293 lucGAA850 FXN promoter luciferase reporter, 24 h; percent of 10 µM SAHA response; 360,000 tested, 0.56% active;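 active = activation above the average of all compounds screened plus 3 SD, cutoff fixed separately per campaign, cut at about 7.5% in these data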;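 also: 0% = DMSO wells and 100% = 10 µM SAHA wells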
NR0B1 inh = DAX1 (NR0B1) inhibitors, primary screen, cell-based, HEK293, Gal4-DAX1, luciferase luminescence; inhibition, % at 6.75 µM; 340,000 tested, 0.99% active; AID 504766, 2011; Nuclear receptor subfamily 0 group B member 1 (Homo sapiens), P51843; HEK293 Gal4-DAX1 luciferase reporter;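 active = inhibition above the mean over all tested compounds plus 3 SD, cut at about 4.2% in these data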;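 also: 0% = DAX1-transfected cells with DMSO and 100% = empty-vector control cells with DMSO; inhibition shows as a rise in luminescence from relieved DAX1 repression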
AHR act = AHR activators, primary screen, cell-based, luminescence, luciferase reporter, human; Aryl hydrocarbon receptor (Homo sapiens), P35869; AHR-responsive luciferase reporter cells; activation, % at 5 µM; 320,000 tested, 2.5% active; AID 2796, 2010; in the data active = activation above about 47%;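 also: 0% = vehicle wells and 100% = reference agonist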
HSF1 inh = HSF1 inhibitors in luciferase reporter cells, primary screen, cell-based, NIH3T3, luminescence. NIH3T3-HGL HSE-luciferase, MG132-induced, luminescence 8 h; hits give low values. activity change, negative = inhibition, % at 7.5 µM (by protocol). 300,000 tested, 0.77% active;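 active = more than half of replicate wells show activity change below -50%, luminescence cut by over half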;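 also: luciferase reports HSF-1 transcriptional activity via heat shock element; 0% = median of DMSO wells and -100% = zero luminescence signal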
HSF-1 act = HSF-1 activators, primary screen, NIH3T3-HGL cells, MG132 stress, luminescence, single point. NIH3T3-HGL HSF-1 luciferase reporter, 8 h; 100% = twice DMSO control signal. activation, % at 9 µM. 300,000 tested, 1.7% active. AID 504408, 2011;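 active = mean replicate activation of at least 50% with a set share of replicates each reaching 50%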;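 also: 0% = median of the neutral control wells and 100% = twice that signal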
AHR act confirm = AHR activators, confirmation, cell-based, luminescence, luciferase reporter, human | activation, % at 9 µM | human cells, AHR-responsive luciferase reporter | 2,300 tested, 87% active | AID 2845, 2010 | shares compounds with AHR act; in the data active = activation above about 49%;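 also: HepG2 hepatoma cells carrying a DRE-driven firefly luciferase reporter; 0% = vehicle wells and 100% = reference agonist wells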
PXR act counter = human PXR activators, counter-screen for AHR activator project, cell-based, luciferase luminescence; shares compounds with AHR act; cell-based PXR reporter; activation, % at 11.6 µM; 2,300 tested, 88% active; AID 434939, 2010; in the data active = activation above about 11%;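 also: human hepatoma DPX-2 cells expressing full-length human PXR; 0% = DMSO and 100% = reference agonist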
Target sequence (O75469 whole entry, looked up): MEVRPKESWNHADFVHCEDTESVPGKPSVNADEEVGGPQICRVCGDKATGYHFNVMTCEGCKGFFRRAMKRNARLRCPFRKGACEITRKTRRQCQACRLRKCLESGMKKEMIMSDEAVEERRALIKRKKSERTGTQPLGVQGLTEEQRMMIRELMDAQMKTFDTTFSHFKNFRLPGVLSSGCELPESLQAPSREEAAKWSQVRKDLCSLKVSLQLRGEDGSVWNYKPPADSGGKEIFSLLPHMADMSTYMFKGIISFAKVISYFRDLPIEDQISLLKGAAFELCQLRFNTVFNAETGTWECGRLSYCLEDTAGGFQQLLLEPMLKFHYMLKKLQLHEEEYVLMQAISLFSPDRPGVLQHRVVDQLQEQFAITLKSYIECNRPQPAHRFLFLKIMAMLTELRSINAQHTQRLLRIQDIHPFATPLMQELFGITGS
* = called active by the depositor. A selection: hits, their analogues and other compounds. The true share with any hit is near 5.4%.

`COc1ccccc1Nc1nc(NCCO)nc(N)c1[N+](=O)[O-]` gave FXN GAA850 act -0.9, AHR act 97.2*, HSF1 inh -7.3, HSF-1 act 15.6 and AHR act confirm 127.5*.
`CCOC(=O)c1c(C)n(-c2ccccc2)c2ccc(O)cc12` gave FXN GAA850 act 3.3, NR0B1 inh -0.3, AHR act 7.2, HSF1 inh -4.4 and HSF-1 act -5.6.
COC(=O)N/N=C/c1c(C)c(C(=O)c2ccc(F)cc2)n2ccccc12 was read as FXN GAA850 act -5.1, NR0B1 inh -2.0, AHR act 85.8*, HSF1 inh 1.8, HSF-1 act -2.6, AHR act confirm 74.5* and PXR act counter 93.9*.
For Fc1ccc(-[n+]2nc(Nc3ccccc3)sc2-c2c3ccccc3cc3ccccc23)cc1 the results were FXN GAA850 act -4.2, NR0B1 inh -0.7, AHR act 20.3, HSF1 inh 5.1 and HSF-1 act 22.7.
`COc1ccc(C2c3ccc(O)cc3Oc3ncn(Cc4ccccc4)c(=N)c32)cc1OC` (stereo unspecified) gave FXN GAA850 act -1.0, NR0B1 inh -0.8, AHR act -1.8, HSF1 inh -0.4 and HSF-1 act 8.4.
`O=C(Nc1cccc(F)c1)c1ccc(Br)o1` gave FXN GAA850 act 2.2, NR0B1 inh 0.0, AHR act 120.3*, HSF1 inh -19.8, HSF-1 act -38.3, AHR act confirm 67.2* and PXR act counter 20.0*.
O=[N+]([O-])c1ccc(NCCc2ccccc2)c(Br)c1 was read as NR0B1 inh 0.1, AHR act 114.3*, HSF1 inh -40.6, HSF-1 act -52.2, AHR act confirm 104.3* and PXR act counter 12.5*.
CCCC(=O)Nc1nc2c(s1)COc1ccccc1-2 was read as FXN GAA850 act -0.4, NR0B1 inh 0.1, AHR act 23.8, HSF1 inh 3.5 and HSF-1 act 2.6.
Screening CN(C)S(=O)(=O)c1cccc(C(=O)N=C2N=C3C=CC(Cl)=CN3Cc3ccccc32)c1 returned FXN GAA850 act 5.3, NR0B1 inh 3.3, AHR act 97.0*, HSF1 inh 25.8, HSF-1 act 59.9*, AHR act confirm 50.2* and PXR act counter 32.2*.
`O=C(/C=C/c1ccccc1)N1CCN(CCN2C(=O)c3cccc4cccc(c34)C2=O)CC1` gave FXN GAA850 act 0.4, NR0B1 inh -1.2, AHR act 102.0*, HSF1 inh -1.3, HSF-1 act 3.2, AHR act confirm 83.3* and PXR act counter 51.2*.
Screening O=C1NC2=C(CCc3ccccc32)C(c2ccccc2)N1 (stereo unspecified) returned FXN GAA850 act -0.5, NR0B1 inh 0.7, AHR act 82.5*, HSF1 inh 1.1, HSF-1 act 5.0, AHR act confirm 14.5 and PXR act counter 21.6*.
For c1ccc(-c2nc(NCCCn3ccnc3)c3ccccc3n2)cc1 the results were FXN GAA850 act -0.2, NR0B1 inh -0.4, AHR act 81.8*, HSF1 inh -9.6, HSF-1 act -8.1, AHR act confirm 89.2* and PXR act counter 75.6*.
For COCCN(CCOC)c1nc(-c2ccc(Cl)cc2)nc2ccccc12 the results were FXN GAA850 act 0.2, NR0B1 inh -2.1, AHR act 118.0*, HSF1 inh -4.6, HSF-1 act 17.1, AHR act confirm 82.8* and PXR act counter 69.8*.
For CCN(CC)CCCNc1nc(-c2ccccc2)nc2ccccc12 the results were FXN GAA850 act -0.4, NR0B1 inh 1.3, AHR act 4.2, HSF1 inh 2.7 and HSF-1 act 11.8.
Screening COCCCNc1nc(-c2ccc(Cl)cc2)nc2ccccc12 returned FXN GAA850 act 5.1, NR0B1 inh -0.1, AHR act 98.0*, HSF1 inh -8.5, HSF-1 act -14.4, AHR act confirm 91.2* and PXR act counter 29.7*.
Screening COc1cc(Br)c(CN2C(=O)NC3(CCCCCC3)C2=O)cc1OC returned FXN GAA850 act -2.1, NR0B1 inh -1.6, AHR act 3.4, HSF1 inh 5.1 and HSF-1 act 9.8.
`Cc1sc2nc(CSc3ccc([N+](=O)[O-])c(C(F)(F)F)c3)[nH]c(=O)c2c1C` gave FXN GAA850 act 1.1, NR0B1 inh -0.2, AHR act 83.2*, HSF1 inh 15.2, HSF-1 act 34.2, AHR act confirm 76.2* and PXR act counter 31.6*.
COc1cccc(Nc2ccc(-n3ccnc3)nn2)c1 was read as FXN GAA850 act 2.2, NR0B1 inh 2.4, AHR act 81.0*, HSF1 inh -3.2, HSF-1 act 3.8, AHR act confirm 79.1* and PXR act counter 16.2*.
Screening O=C(N/N=C/c1cc([N+](=O)[O-])ccc1O)c1ccc(COc2ccc3c(c2)CCC3)o1 returned FXN GAA850 act -3.5, NR0B1 inh 0.6, HSF1 inh -8.0 and HSF-1 act -0.9.
O=C1CCN(Cc2ccccc2)C=C1c1ccc(C(F)(F)F)cc1 was read as FXN GAA850 act 2.0, NR0B1 inh 0.6, AHR act 108.3*, AHR act confirm 101.6* and PXR act counter 118.6*.
For CCOc1ccc(NC(=S)N2CCN(CCN3C(=O)c4cccc5cccc(c45)C3=O)CC2)cc1 the results were FXN GAA850 act 0.5, NR0B1 inh 2.7, AHR act 88.5*, HSF1 inh -20.5, HSF-1 act -17.0, AHR act confirm 107.5* and PXR act counter 55.1*.
For Cn1c(CCn2ccccc2=O)nc2cc(NC(=O)COc3ccccc3)ccc21 the results were FXN GAA850 act 1.7, NR0B1 inh -0.9, AHR act 3.1, HSF1 inh -2.5 and HSF-1 act -0.4.
For CCn1cnc2scc(-c3ccc(OC)cc3)c2c1=O the results were FXN GAA850 act 0.2, NR0B1 inh -0.3, AHR act 17.4, HSF1 inh -9.8 and HSF-1 act -3.7.
COCCCNc1nc(-c2ccncc2)nc2ccccc12 was read as FXN GAA850 act 2.8, NR0B1 inh -1.2, AHR act 87.8*, HSF1 inh -2.6, HSF-1 act -5.3, AHR act confirm 102.9* and PXR act counter 55.5*.
`O=C(Nc1ccccc1C(=O)N/N=C/c1ccco1)c1ccc(Cl)cc1` gave FXN GAA850 act 1.3, NR0B1 inh -1.3, AHR act 86.5*, HSF1 inh -32.5, HSF-1 act -45.5, AHR act confirm 94.1* and PXR act counter 29.9*.

Compound activity as filed in PubChem.
